Of roughly 8,800 targets only a part is listed; those with a hit were picked by preference. About 0.5% of all pairs of compound and target were hits. A number with no mark means an inactive call.
What was measured:
Test in all cases: log2 fold change, soluble protein after heating vs DMSO (PISA); higher = thermal stabilisation; K562 lysate, 10 uM; active = over 0.2 and 3.5 SD of the protein, either way, in both replicates (recomputed)
[1] = compound: CCCS(=O)(=O)Nc1ccc(F)c(C(=O)c2c[nH]c3ncc(-c4ccc(Cl)cc4)cc23)c1F [vemurafenib]
In short: (§1)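 K562 pellets were dounce-homogenised in PBS pH 7.4 with 1 mM MgCl2, and the crude extract at 1 mg/mL protein was treated with 10 μM compound for 30 min. Aliquots were heated for 3 min across 48°C-58°C, pooled, and brought to 0.5% NP-40 at 4°C; soluble protein was the supernatant after 21,000xg for 90 min. Soluble protein was quantified by TMTpro 16plex LC-MS/MS with channel sums equalised, and reported as log2 fold change in thermal stability against DMSO controls, with values from duplicates.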

[2] = compound: CCCS(=O)(=O)Nc1ccc(F)c(C(=O)c2c[nH]c3ncc(Cl)cc23)c1F
In short: as §1

[3] = compound: CCN(CCCOc1ccc2c(Nc3cc(CC(=O)Nc4cccc(F)c4)[nH]n3)ncnc2c1)CCOP(=O)(O)O [barasertib]
In short: as §1

[4] = compound: CC[C@@H]1C(=O)N(C)c2cnc(Nc3ccc(C(=O)NC4CCN(C)CC4)cc3OC)nc2N1C1CCCC1
In short: as §1

[5] = compound: CC[C@@H]1C(=O)N(C)c2cnc(Nc3ccc(C(=O)N[C@H]4CC[C@H](N5CCN(CC6CC6)CC5)CC4)cc3OC)nc2N1C(C)C [volasertib]
In short: as §1

[6] = compound: CCn1c(C(=O)N(C2CC2)C2CC2)cc2c3c(ncn3C)c(Nc3cc(C)n(C)n3)nc21
In short: as §1

[7] = compound: CCn1cc(-c2ccnc3[nH]c(-c4cccc(CN(C)C)c4)cc23)c(-c2ccc(NC(=O)N(C)C)cc2)n1
In short: as §1

[8] = compound: CN1CCC(CNc2ccc3ncc(-c4cccc(OC(F)(F)F)c4)n3n2)CC1
In short: as §1

[9] = compound: CN1CCN(CCOc2cc(OC3CCOCC3)c3c(Nc4c(Cl)ccc5c4OCO5)ncnc3c2)CC1 [saracatinib]
In short: as §1

[10] = compound: CN1CCN(c2nc(C3=C(c4c[nH]c5ccccc45)C(=O)NC3=O)c3ccccc3n2)CC1 [sotrastaurin]
In short: as §1

[11] = compound: CN1CC[C@H](c2c(O)cc(O)c3c(=O)cc(-c4ccccc4Cl)oc23)[C@H](O)C1 [alvocidib]
In short: as §1

[12] = compound: CN1CCc2c(c3ccccc3n2Cc2ccc(C(=O)NO)cc2)C1 [Tubastatin A]
In short: as §1

[13] = compound: CNC(=O)C1=CC=CC=C1NC2=NC(=NC=C2Cl)NC3=C(C=C(C=C3)N4CCOCC4)OC
In short: as §1

[14] = compound: CNC(=O)c1ccc(Nc2ncc(C(F)(F)F)c(NCc3nccnc3N(C)S(C)(=O)=O)n2)cc1 [defactinib]
In short: as §1

[15] = compound: CNc1nc(-c2ccc3c(N)n[nH]c3c2)cc(N2C[C@@H](C(=O)NC3CCCCC3)CC[C@H]2C)n1
In short: as §1

[16] = compound: COC(=O)N[C@@H](C)CNc1nccc(-c2cn(C(C)C)nc2-c2cc(Cl)cc(NS(C)(=O)=O)c2F)n1 [encorafenib]
In short: as §1

[17] = compound: COC(=O)[C@H](CCSC)NC(=O)C1=C(C=C(C=C1)NC[C@H](CS)N)C2=CC=CC=C2
In short: as §1

[18] = compound: COc1cc(Nc2ncc3c(n2)-c2ccc(Cl)cc2C(c2c(F)cccc2OC)=NC3)ccc1C(=O)O [alisertib]
In short: as §1

[19] = compound: COc1cc2nc(-c3cc(F)ccc3O)nc(N[C@@H]3CNC[C@H]3C(C)(C)O)c2cc1OC
In short: as §1

[20] = compound: COc1cc2ncnc(Nc3ccc(F)c(Cl)c3)c2cc1OCCCN1CCOCC1 [gefitinib]
In short: as §1

UniProt O43156, sequence (O43156 whole entry, looked up): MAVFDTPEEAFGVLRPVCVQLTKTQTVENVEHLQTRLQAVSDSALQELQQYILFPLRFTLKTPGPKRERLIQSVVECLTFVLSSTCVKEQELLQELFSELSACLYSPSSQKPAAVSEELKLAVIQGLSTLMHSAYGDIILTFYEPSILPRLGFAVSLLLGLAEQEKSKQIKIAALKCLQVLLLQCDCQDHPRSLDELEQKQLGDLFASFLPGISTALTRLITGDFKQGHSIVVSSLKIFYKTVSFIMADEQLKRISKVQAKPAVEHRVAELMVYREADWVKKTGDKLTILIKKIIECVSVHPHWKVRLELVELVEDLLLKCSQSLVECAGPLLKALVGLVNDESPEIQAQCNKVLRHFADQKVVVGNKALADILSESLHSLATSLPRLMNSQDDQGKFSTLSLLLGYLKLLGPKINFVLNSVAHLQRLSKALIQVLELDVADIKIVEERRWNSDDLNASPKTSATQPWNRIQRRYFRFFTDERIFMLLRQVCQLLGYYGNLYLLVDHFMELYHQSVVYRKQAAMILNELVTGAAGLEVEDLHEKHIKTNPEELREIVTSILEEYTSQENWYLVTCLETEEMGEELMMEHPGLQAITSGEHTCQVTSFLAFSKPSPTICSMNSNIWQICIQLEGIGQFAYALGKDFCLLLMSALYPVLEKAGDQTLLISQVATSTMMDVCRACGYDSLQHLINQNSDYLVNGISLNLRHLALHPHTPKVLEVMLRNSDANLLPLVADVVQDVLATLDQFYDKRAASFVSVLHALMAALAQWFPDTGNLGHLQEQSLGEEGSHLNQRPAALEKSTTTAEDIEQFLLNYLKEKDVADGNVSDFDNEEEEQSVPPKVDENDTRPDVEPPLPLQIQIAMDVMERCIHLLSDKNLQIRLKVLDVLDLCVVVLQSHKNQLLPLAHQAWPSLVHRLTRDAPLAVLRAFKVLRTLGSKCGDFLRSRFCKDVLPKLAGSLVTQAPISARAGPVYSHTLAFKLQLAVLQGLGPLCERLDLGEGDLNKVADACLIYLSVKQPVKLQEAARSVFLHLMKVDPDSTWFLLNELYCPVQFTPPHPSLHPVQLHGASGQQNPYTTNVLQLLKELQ
UniProt Q6IPR3, sequence (Q6IPR3 whole entry, looked up): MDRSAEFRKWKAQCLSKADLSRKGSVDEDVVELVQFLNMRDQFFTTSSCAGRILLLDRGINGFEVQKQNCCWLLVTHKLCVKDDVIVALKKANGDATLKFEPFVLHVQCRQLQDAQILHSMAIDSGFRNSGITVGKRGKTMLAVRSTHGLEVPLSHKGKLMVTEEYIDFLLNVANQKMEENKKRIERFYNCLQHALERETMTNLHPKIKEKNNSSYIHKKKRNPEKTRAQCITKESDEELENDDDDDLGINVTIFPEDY
UniProt Q8TBZ6, sequence (Q8TBZ6 whole entry, looked up): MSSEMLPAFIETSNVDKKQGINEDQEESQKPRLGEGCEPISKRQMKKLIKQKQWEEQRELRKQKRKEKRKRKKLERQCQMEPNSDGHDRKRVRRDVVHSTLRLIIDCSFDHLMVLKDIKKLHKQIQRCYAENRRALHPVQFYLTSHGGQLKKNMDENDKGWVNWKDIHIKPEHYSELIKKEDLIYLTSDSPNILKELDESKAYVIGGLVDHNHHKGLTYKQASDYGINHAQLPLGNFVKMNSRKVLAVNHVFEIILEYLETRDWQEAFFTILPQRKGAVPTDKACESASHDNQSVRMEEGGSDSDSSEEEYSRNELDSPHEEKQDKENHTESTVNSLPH
UniProt Q13885, sequence (Q13885 whole entry, looked up): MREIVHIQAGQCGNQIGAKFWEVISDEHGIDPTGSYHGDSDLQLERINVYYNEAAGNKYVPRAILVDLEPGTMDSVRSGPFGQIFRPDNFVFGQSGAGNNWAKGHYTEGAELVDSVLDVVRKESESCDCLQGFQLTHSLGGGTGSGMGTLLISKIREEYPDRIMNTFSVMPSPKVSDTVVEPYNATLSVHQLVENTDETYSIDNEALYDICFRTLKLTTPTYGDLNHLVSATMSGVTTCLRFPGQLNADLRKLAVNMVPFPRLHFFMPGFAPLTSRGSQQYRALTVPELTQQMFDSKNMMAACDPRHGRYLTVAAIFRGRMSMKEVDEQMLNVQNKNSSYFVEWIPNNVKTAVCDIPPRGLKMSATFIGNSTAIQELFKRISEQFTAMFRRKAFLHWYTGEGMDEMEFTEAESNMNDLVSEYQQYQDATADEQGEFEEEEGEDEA
UniProt Q01085, sequence (Q01085 whole entry, looked up): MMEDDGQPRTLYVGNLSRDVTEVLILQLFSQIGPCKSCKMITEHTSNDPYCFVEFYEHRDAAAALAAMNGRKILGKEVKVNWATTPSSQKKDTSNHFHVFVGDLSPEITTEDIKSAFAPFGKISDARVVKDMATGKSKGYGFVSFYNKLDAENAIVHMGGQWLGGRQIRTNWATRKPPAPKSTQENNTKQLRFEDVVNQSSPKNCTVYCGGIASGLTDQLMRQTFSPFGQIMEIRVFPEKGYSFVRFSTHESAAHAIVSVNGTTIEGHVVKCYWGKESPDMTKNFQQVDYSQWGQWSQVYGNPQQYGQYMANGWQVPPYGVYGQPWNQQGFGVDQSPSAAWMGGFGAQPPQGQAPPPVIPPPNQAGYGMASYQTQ
UniProt Q9Y5K5, sequence (Q9Y5K5 whole entry, looked up): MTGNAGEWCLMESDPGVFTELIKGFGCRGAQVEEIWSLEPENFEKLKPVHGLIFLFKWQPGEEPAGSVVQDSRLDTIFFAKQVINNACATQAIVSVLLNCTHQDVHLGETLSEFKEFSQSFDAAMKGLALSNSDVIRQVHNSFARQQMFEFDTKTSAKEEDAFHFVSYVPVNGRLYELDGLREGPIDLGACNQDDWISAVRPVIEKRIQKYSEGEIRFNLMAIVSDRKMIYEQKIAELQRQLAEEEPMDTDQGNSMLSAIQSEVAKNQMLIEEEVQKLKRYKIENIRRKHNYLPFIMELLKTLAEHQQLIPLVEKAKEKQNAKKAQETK
UniProt Q12815, sequence (Q12815 whole entry, looked up): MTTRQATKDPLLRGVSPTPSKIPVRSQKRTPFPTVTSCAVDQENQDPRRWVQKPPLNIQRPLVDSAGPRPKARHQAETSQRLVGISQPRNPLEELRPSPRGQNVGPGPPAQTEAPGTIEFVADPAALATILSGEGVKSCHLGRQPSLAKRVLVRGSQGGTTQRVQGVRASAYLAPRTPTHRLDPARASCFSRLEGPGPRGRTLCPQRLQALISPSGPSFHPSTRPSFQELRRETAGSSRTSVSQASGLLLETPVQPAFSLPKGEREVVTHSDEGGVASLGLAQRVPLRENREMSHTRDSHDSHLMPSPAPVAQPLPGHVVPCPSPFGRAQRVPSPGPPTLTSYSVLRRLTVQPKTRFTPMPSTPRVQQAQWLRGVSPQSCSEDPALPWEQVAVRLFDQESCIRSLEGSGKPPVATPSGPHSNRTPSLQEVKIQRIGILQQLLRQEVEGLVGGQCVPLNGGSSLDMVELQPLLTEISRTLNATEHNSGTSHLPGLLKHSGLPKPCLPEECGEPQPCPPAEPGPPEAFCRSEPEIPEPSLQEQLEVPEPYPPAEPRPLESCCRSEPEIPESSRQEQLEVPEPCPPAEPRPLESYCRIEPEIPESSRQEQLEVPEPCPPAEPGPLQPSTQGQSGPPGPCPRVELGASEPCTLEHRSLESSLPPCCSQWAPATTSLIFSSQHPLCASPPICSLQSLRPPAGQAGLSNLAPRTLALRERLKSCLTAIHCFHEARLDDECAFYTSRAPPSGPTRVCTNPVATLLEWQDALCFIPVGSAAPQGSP
UniProt P61960, sequence (P61960 whole entry, looked up): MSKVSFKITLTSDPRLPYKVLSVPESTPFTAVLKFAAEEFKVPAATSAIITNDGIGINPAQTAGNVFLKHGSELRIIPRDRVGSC
UniProt Q9NUY8, sequence (Q9NUY8 whole entry, looked up): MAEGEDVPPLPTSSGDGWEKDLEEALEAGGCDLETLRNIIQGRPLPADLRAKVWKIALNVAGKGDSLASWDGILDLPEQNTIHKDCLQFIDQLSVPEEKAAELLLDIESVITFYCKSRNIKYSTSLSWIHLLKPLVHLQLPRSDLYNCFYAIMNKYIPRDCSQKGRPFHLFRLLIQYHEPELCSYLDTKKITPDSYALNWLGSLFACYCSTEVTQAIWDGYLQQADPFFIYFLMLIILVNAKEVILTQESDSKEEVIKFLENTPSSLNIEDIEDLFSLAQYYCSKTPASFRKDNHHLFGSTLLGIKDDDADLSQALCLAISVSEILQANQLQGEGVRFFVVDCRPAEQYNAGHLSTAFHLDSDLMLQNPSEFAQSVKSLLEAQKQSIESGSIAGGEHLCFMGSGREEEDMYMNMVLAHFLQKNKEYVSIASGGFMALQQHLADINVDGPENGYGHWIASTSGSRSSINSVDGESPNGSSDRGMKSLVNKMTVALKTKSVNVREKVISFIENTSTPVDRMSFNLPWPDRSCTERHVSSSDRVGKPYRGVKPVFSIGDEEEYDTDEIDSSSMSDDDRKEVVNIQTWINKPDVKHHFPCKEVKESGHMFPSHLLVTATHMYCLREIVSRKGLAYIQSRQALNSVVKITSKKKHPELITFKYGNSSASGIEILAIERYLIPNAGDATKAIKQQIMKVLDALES
UniProt P62256, sequence (P62256 whole entry, looked up): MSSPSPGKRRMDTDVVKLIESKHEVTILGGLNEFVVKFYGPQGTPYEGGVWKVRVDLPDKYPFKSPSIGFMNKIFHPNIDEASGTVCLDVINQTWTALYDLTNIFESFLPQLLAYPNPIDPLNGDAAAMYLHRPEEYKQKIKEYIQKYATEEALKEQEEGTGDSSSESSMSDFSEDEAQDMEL
UniProt Q5U3C3, sequence (Q5U3C3 whole entry, looked up): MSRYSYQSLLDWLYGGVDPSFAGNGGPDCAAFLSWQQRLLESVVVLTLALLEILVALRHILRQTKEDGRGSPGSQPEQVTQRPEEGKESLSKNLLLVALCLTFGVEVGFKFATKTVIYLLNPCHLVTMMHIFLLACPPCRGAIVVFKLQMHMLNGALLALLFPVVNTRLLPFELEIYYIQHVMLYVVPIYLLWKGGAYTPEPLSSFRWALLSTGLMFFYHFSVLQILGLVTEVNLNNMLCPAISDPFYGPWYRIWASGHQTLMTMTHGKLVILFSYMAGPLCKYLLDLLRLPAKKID

Target | log2 fold change [1] | log2 fold change [2] | log2 fold change [3] | log2 fold change [4] | log2 fold change [5] | log2 fold change [6] | log2 fold change [7] | log2 fold change [8] | log2 fold change [9] | log2 fold change [10] | log2 fold change [11] | log2 fold change [12] | log2 fold change [13] | log2 fold change [14] | log2 fold change [15] | log2 fold change [16] | log2 fold change [17] | log2 fold change [18] | log2 fold change [19] | log2 fold change [20]
UFM1 (UniProt P61960) | -0.249 | -0.035 | 0.039 | 0.044 | 0.047 | 0.014 | 0.491 | -0.338 | 0.016 | 0.028 | 0.253 | 0.102 | 0.037 | 0.136 | 0.088 | 0.023 | -0.076 | 0.038 | -0.08 | -0.116
UBE2H (UniProt P62256) | -0.032 | -0.013 | -0.006 | 0.011 | 0.004 | -0.055 | 0.166 | -0.227 (active) | -0.056 | -0.02 | 0.11 | 0.076 | -0.03 | 0.025 | -0.061 | 0.001 | -0.01 | 0.004 | -0.029 | 0.044
TIAL1 isoform 2 (UniProt Q01085) | -0.009 | 0.014 | -0.023 | 0.072 | 0.005 | 0.002 | -0.076 | 0.056 | -0.02 | -0.017 | -0.005 | 0.05 | -0.015 | 0.006 | -0.005 | 0.009 | -0.053 | 0.027 | 0.013 | 0.041
TUBGCP2 isoform 4 (UniProt Q9BSJ2) | 0.02 | 0.01 | 0.027 | 0.001 | -0.049 | 0.021 | 0.078 | -0.064 | -0.035 | 0 | -0.007 | -0.008 | 0.053 | 0.032 | 0.003 | 0.045 | -0.026 | 0.021 | 0.017 | -0.018
TRMT10A (UniProt Q8TBZ6) | 0.005 | -0.025 | -0.08 | 0.118 | -0.014 | -0.005 | -0.027 | 0.029 | -0.014 | 0.006 | 0.003 | -0.008 | 0.095 | -0.01 | 0.09 | -0.031 | -0.012 | 0.015 | -0.021 | -0.004
TDRD3 isoform 3 (UniProt Q9H7E2) | 0.012 | -0.01 | -0.043 | 0.041 | -0.054 | 0.137 | 0.164 | -0.078 | -0.094 | 0.014 | 0.043 | -0.08 | 0.025 | 0.033 | 0.097 | -0.006 | -0.029 | -0.084 | -0.042 | 0.297
TBC1D23 (UniProt Q9NUY8) | -0.003 | 0.011 | 0 | -0.027 | -0.029 | -0.012 | -0.058 | 0.023 | 0.012 | 0.017 | 0 | -0.076 | 0.025 | -0.006 | 0.05 | -0.009 | -0.019 | -0.014 | 0.002 | -0.006
TROAP (UniProt Q12815) | 0.113 | 0.146 | 0.053 | 0.063 | 0.31 | 0.043 | -0.03 | 0.042 | 0.014 | 0.002 | -0.042 | -0.043 | 0.022 | 0.021 | 0.076 | -0.193 | 0.217 | -0.09 | -0.171 | -0.015
UCHL5 isoform 3 (UniProt Q9Y5K5) | 0.013 | 0.016 | -0.001 | -0.019 | -0.017 | 0.014 | 0.164 | -0.06 | -0.012 | -0.005 | -0.009 | -0.063 | 0.008 | -0.024 | -0.011 | -0.004 | 0.088 | -0.026 | -0.012 | -0.014
UBE3B (UniProt Q7Z3V4) | 0.102 | -0.052 | 0.175 | 0.016 | -0.044 | 0.029 | -0.099 | -0.132 | -0.069 | 0.055 | -0.07 | -0.134 | 0.136 | 0.028 | 0.008 | 0.102 | -0.047 | 0 | 0.006 | 0.044
TUBB2A (UniProt Q13885) | -0.001 | 0.016 | -0.013 | -0.007 | -0.049 | 0.003 | -0.032 | 0.002 | 0.011 | 0.017 | -0.007 | -0.062 | -0.021 | 0.006 | -0.008 | 0.01 | 0.071 | -0.005 | -0.001 | -0.006
TTI1 (UniProt O43156) | 0.006 | -0.012 | 0.055 | -0.093 | -0.026 | 0.006 | -0.074 | 0.019 | -0.003 | 0.006 | 0 | -0.163 | 0.015 | 0.022 | -0.035 | 0.022 | 0.026 | -0.013 | -0.011 | -0.016
TYW3 (UniProt Q6IPR3) | 0.024 | 0.017 | 0.017 | 0.038 | -0.002 | -0.02 | -0.218 | 0.031 | -0.031 | -0.003 | -0.033 | 0.014 | -0.007 | -0.021 | 0.061 | 0.027 | -0.064 | -0.03 | 0.019 | 0.01
TNPO3 (UniProt Q9Y5L0) | 0.024 | 0.003 | 0.019 | 0.009 | -0.008 | 0.008 | 0.005 | 0.023 | -0.001 | -0.004 | 0.003 | -0.04 | 0 | -0.007 | -0.007 | 0 | -0.108 | -0.001 | 0.023 | -0.018
TRNAU1AP (UniProt Q9NX07) | -0.335 (active) | 0.007 | 0.059 | 0.062 | -0.041 | 0.04 | -0.264 | 0.031 | 0.027 | -0.027 | -0.059 | -0.08 | 0.015 | -0.192 | -0.039 | 0.045 | 0.034 | 0.098 | -0.007 | -0.019
TMEM164 (UniProt Q5U3C3) | 0.179 | 0.108 | 0.039 | 0.176 | 0.08 | -0.186 | -0.827 (active) | 0.262 | 0.062 | -0.084 | -0.393 | 0.05 | -0.039 | 0.007 | 0.333 | -0.107 | 0.185 | -0.075 | 0.021 | -0.063

Source: the supplement of paper PMC10849652
